Common to all, as to assay: NCI-60 one-dose screen, 48 h (100 = growth as untreated, 0 = no growth, -100 = all killed)
Common to all, as to conditions: 10 µM unless noted

The subject of test [1] is HCT-15 colon.
Test [2] deals with HT29 colon.
Test [3] has as its system SNB-75 CNS.
In test [4] the test system is SNB-19 CNS.
The subject of test [5] is U251 CNS.
In test [6] the test system is PC-3 prostate.
In test [7] the test system is SK-MEL-5 melanoma.
In test [8] the test system is UACC-62 melanoma.
Test [9] relates to LOX IMVI melanoma.
Test [10] relates to SK-MEL-28 melanoma.
The subject of test [11] is SK-MEL-2 melanoma.
The test system of test [12] is EKVX NSCLC.
In test [13] the test system is SN12C renal.
Test [14] has as its system UO-31 renal.
Test [15] concerns TK-10 renal.
Test [16] deals with ACHN renal.
Test [17] relates to CAKI-1 renal.
Test [18] relates to A498 renal.
Test [19] concerns CCRF-CEM leukemia.
For test [20], the system named is MOLT-4 leukemia.

About 83,000 compounds went through this panel and 20% of them were active in at least one assay; those are over-represented in the sample as a whole.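 96-well plates, one dose, 48 hours. Percent growth reported; active if below 10.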 Values without a mark were called inactive. Activity calls are given as the source filed them.

As for `CCCc1cc2cc(-n3nc(CC)c4c3CC(C)(C)CC4=O)cc(NC3CCC(O)CC3)c2c(=O)[nH]1` (stereo not given), the growth in test [1] was 17%; in test [2], 7.9% (active); in [3], -6.85% (active); in test [4], 30.6%; in [5] it was 27.8%; in [6], 32.8%. Also, the growth is 14.1% in [7]; 26.6% in [8]; 23.7% in test [9]; 40.8% in [10]; 53.1% in test [11]; 52.4% in test [12]. In addition, the growth in [13] is 7.81% (active); in test [14], 14.1%; in test [15], 0.71% (active); in test [16], 8.86% (active); in test [17], 19.6%; in [18], 37%. In addition, the results for the growth in test [19] and in [20] were 21.8% and 15.3%, respectively.

Turning to `COc1ccccc1Cn1cc(C#N)c(N)c1C(=O)c1ccc(Br)cc1`, the growth was 86.6% in test [1]; 107% in test [2]; 81.1% in test [3]; 84.9% in test [4]; 102% in [5]; 96.8% in test [6]. Further, the growth in test [7] was 96.7%; in [8], 69.7%; in test [9], 94.6%; in test [10] it was 100%; in [11], 98.6%; in test [12], 85.2%. Further, the growth in test [13] is 92.1%; in [14], 78.1%; in test [15], 108%; in [16] it was 96.6%; in test [17], 80.6%; in test [18] it was 77.7%. In addition, the growth in test [19] is 91.4%; in [20], 85.4%.

For the compound `CC(=O)/C(N=Nc1ccc2oc(=O)ccc2c1)=C(\C)O`, the growth was 16.5% in test [1]; 24.4% in test [2]; 67.8% in test [3]; 29% in test [4]; 23.3% in test [5]; 20.7% in test [6]. For the same compound, the growth in [7] was 9.01% (active); in test [8], 33.8%; in [9] it was 19%; in [10], 47.3%; in test [11], 0.338% (active); in test [12] it was 30.8%. In addition, the growth in test [13] was 35.6%; in [14] it was 15.4%; in test [15], 23.8%; in test [16], 18.2%; in test [17] it was 33.3%; in test [18], 29.8%. Also, the values for the growth in test [19] and in [20] were 13.1% and 16.4%, respectively.

For `CC(C)NC(=O)c1cc(-c2ccc(NC(=O)Nc3ccc(F)c(C(F)(F)F)c3)cc2)nc2cccnc12`, the growth is 89.7% in [1]; 91% in test [2]; 80% in [3]; 93.6% in [4]; 87.8% in test [5]; 84.2% in test [6]. Also, the growth is 93.2% in test [7]; 97% in test [8]; 88.8% in [9]; 100% in test [10]; 107% in [11]; 95.3% in [12]. The growth is 98.4% in test [13]; 92.3% in test [14]; 96.6% in [15]; 90.5% in [16]; 97.7% in test [17]; 89.7% in test [18]. The values for the growth in test [19] and in test [20] were 90.2% and 117%, respectively.

`O=C(CCCCCCNC(=O)C(O)(O)C(F)(F)F)Nc1ncc(-c2ccccc2)s1`: the growth in [1] was 2.35% (active); in test [2] it was 4.15% (active); in test [3], 35.1%; in test [4] it was 6.24% (active); in test [5] it was -62.6% (active); in [6] it was 22.7%. Moreover, the growth was -67.2% (active) in test [7]; -76.6% (active) in test [8]; -78.2% (active) in test [9]; -19.6% (active) in test [10]; -23.3% (active) in test [11]; 20.8% in test [12]. The growth in test [13] is 2.31% (active); in test [14], -27.9% (active); in test [15] it was -10.3% (active); in test [16] it was -53.1% (active); in [17], -40.4% (active); in test [18], -41.8% (active). Further, the growth in test [19] was 22.5%; in test [20] it was 5.09% (active).

On to `C=C(C)[C@@H]1CC[C@]2(C(=O)N3CCN(C)CC3)CC[C@]3(C)[C@H](CC[C@@H]4[C@@]5(C)CC[C@H](OP(=O)(OCC)OCC)C(C)(C)[C@@H]5CC[C@]43C)[C@@H]12`, for which the growth in test [1] was 60.2%; in [2], 76.1%; in test [3], 89.7%; in test [4], 90.9%; in test [5], 78.8%; in test [6], 44.3%. The growth in test [7] was 69.7%; in test [8], 81.6%; in [9], 44.6%; in test [10] it was 104%; in test [11], 106%; in [12] it was 72.8%. In addition, the growth is 84.7% in [13]; 60.8% in test [14]; 108% in test [15]; 83.6% in test [16]; 61.2% in test [17]; 96.4% in test [18]. Further, the growth in test [19] is 35.4%; in [20], 36.3%.

Regarding `O=c1c2ccccc2cc2n1CCN=C2c1ccccc1`, the growth is 96.6% in [1]; 104% in test [2]; 94.9% in [3]; 94.8% in [4]; 97% in [5]; 96.5% in test [6]. For the same compound, the growth in [7] is 99.5%; in test [8], 96%; in test [9] it was 101%; in test [10], 112%; in test [11], 99.8%; in test [12], 101%. The growth in test [13] is 109%; in test [14], 78.6%; in test [15] it was 101%; in test [16], 96.9%; in [17], 82.4%; in test [18] it was 89.4%. For the same compound, the growth in test [19] was 100%; in test [20], 102%.

(Values after PubChem BioAssay (NCI).)
